An excerpt weighted towards active compounds, which were near 9.5% of everything screened.
Tau fibril ThT = qHTS for Inhibitors of Tau Fibril Formation, Thioflavin T Binding; Potency, µM (highest dose often 57.4 µM), for inactives: at the highest dose activity, negative = inhibition, most hits filed as inhibitors; Microtubule-associated protein tau (Homo sapiens), P10636; recombinant tau K18 P301L, heparin-induced fibrillization, ThT fluorescence; AID 1460, 2008; 2.1% of 270,000 active; further: nearly all actives have a fitted effect of over 55% in size
Target sequence (P10636 561-689 P618L limits assumed): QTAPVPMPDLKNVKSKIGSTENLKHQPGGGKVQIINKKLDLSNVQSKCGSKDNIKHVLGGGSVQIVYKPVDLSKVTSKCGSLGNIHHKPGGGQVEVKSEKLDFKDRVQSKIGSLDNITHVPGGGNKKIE
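Heparin-induced (20 uM) aggregation of recombinant human K18 P301L tau, 15 uM unlabeled with 0.24 uM labeled, pH 7 acetate buffer, 6 hr at 37 C with compound. Fibrils quantified by 30 uM ThT fluorescence after 1 hr ambient incubation.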
NPSR antagonist = qHTS Assay for Antagonists of the Neuropeptide S Receptor: cAMP Signal Transduction; Q6W5P4; CHO-NPSR cells, cAMP TR-FRET, antagonist mode; Potency, µM (series often up to 38.3 µM), without a hit: top-dose activity change, negative = inhibition, usual class: inhibitors; 1% of 220,000 active; AID 1461, 2008; further: nearly all actives have a fitted effect of over 50% in size
Tau fluor cs = Counterscreen qHTS for Inhibitors of Tau Fibril Formation, Fluorescence Polarization; AID 1463, 2008; Potency, µM (highest dose often 57.7 µM), for the others: at the highest dose activity change, negative = decrease; tau K18 P301L Alexa594 fluorescence, heparin fibrillization; 0.93% of 280,000 active; further: nearly all actives have a fitted effect of over 55% in size
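Human tau K18 P301L (15 uM unlabeled, 0.24 uM Alexa 594-labeled) in 100 mM sodium acetate pH 7 with 20 uM heparin, 6 hr at 37 C. ThT 30 uM added, 1 hr ambient; Alexa 594 FP and total fluorescence read at 555/632 nm.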
ALDH1A1 block = qHTS Assay for Inhibitors of Aldehyde Dehydrogenase 1 (ALDH1A1). Purified ALDH1A1, NADH fluorescence, propionaldehyde substrate. 7.3% of 220,000 active. Potency, µM (series often up to 75.3 µM), for the others: top-dose activity, negative = inhibition, usual class: inhibitors. Aldehyde dehydrogenase 1A1 (Homo sapiens), P00352; active means well fitted inhibition curve with a large enough effect, not every such curve was filed as active; inconclusive means small, poorly fitted or top-dose-only effect, or another doubt; inactive means no such curve, though single readings can be large or run the other way;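 further: plate controls were no enzyme wells and a reference inhibitor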
Tau fibril FP = qHTS for Inhibitors of Tau Fibril Formation, Fluorescence Polarization. K18 P301L tau heparin fibrillization, Alexa594 FP, 6 h. 0.39% of 280,000 active. Microtubule-associated protein tau (Homo sapiens), P10636. Potency, µM (highest dose often 57.7 µM), inactives show top-dose activity, negative = inhibition, actives largely listed as inhibitors; further: nearly all actives have a fitted effect of over 55% in size
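Recombinant K18 P301L […], labeled with Alexa 594 at 0.24 uM over 15 uM unlabeled; heparin inducer 20 uM final; 37 C, 6 hr; FP endpoint.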
HPGD inh = qHTS Assay for Inhibitors of HPGD (15-Hydroxyprostaglandin Dehydrogenase). purified HPGD, NADH fluorescence kinetic, PGE2 substrate. Potency, µM, for the others: at the top dose activity change, negative = inhibition, hits mostly inhibitors. 4.3% of 150,000 active; active means well fitted inhibition curve with a large enough effect, not every such curve was filed as active; inconclusive means small, poorly fitted or top-dose-only effect, or another doubt; inactive means no such curve, though single readings can be large or run the other way
Target sequence (P15428 whole entry, looked up): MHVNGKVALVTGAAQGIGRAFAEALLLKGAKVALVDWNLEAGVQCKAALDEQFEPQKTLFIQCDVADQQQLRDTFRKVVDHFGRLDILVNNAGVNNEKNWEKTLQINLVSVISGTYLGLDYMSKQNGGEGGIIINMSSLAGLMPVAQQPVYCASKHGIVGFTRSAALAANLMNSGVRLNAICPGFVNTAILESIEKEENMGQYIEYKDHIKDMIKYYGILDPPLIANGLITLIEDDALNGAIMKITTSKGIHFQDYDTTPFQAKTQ
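20 nM HPGD preincubated 15 min at room temperature with compound in 50 mM Tris-HCl pH 8, 0.01% Tween 20. Started with 1 mM NAD+ and 30 uM prostaglandin E2; NADH fluorescence (360/450 nm) read 5 times over 30-s intervals, last minus first.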
* hit, by the source's call; ? = inconclusive; nt = not tested or not shown; [ ] = dose if it differs, or a comment. Unless noted, the call rests on the fitted dose curve; in most records, active means well fitted curve in the direction sought with a large enough effect; inconclusive means small, poorly fitted or top-dose-only effect, or another doubt; inactive means no such curve, though single readings can be large; an effect the other way counts as inactive or inconclusive. Unless noted, on the % scale 0 is the no-effect control and ±100 the full control effect; potency means the concentration at half of the fitted maximal effect.

SMILES	Tau fibril ThT	NPSR antagonist	Tau fluor cs	ALDH1A1 block	Tau fibril FP	HPGD inh
Cc1c(C(=O)NCc2ccccc2Cl)sc2nc[nH]c(=O)c12	-0.4%	nt	-10.3%	nt	-11.3%	nt
O=C(NCc1ccccc1Cl)C(=O)NCC1OCCN1S(=O)(=O)c1cccs1 (stereo unspecified)	-1.1%	-5.0%	-11.0%	14.1µM*	0.6%	nt
CC1(C)CC(=O)c2c(oc3cc(O)c(O)cc23)C1	28.2µM*	-6.9%[46.1 µM]	?	2µM*	?	6.31µM*
CC(/C=C1\SC(=S)N(C(C(=O)O)c2ccccc2)C1=O)=C\c1ccccc1 (stereo unspecified)	31.6µM*	8.7%[7.67 µM]	-12.9%	nt	-13.5%	nt
Cc1ccc(NCc2nnc(SCC(=O)Nc3ccccc3)n2CC2CCCO2)c(C)c1 (stereo unspecified)	-15.8%	-16.2%[46.1 µM]	-16.7%	7.94µM*	-6.9%	-8.3%
Cc1ccc(S(=O)(=O)N2CCN(C(=O)c3c(C)nn(-c4ccccc4)c3Cl)CC2)cc1	-8.7%	-17.1%[46.1 µM]	-2.3%	-3.8%	-7.9%	-11.2%
S=c1[nH]nc(Cc2cccc3ccccc23)o1	-9.8%	2.5%	4.9%	10µM*	-12.4%	?
CCC(C)C(=O)N1c2ccccc2C(=C2SC(C(=O)OC)=C(C(=O)OC)S2)C(=S)C1(C)C (stereo unspecified)	3.98µM*	10µM*	?	-7.2%	?	-17.6%
Cn1ncnc1SCc1cn2cccnc2n1	1.3%	15.4%	5.7%	?	3.9%	nt
COc1ccc(/C=C(\C#N)c2nc3ccc(C)cc3[nH]2)cc1Oc1ccc(C(F)(F)F)cc1[N+](=O)[O-]	?	-0.5%[46.1 µM]	-23.9%	12.7%	-8.3%	-11.1%
CCOC(=O)c1sc2nc(-c3ccccc3)ccc2c1N	0.5%	7.0%	-11.0%	-11.2%	12.5%	?
Cc1ccccc1NC(=S)N=Nc1c(O)n(C)c2ccc(S(=O)(=O)N3CCOCC3)cc12	6.6%	-45.2%	6.3%	9.9%	-0.5%	?
Clc1ccccc1CSc1ncn(-c2ccccc2)n1	-15.7%	5.8%[46.1 µM]	?	-2.9%	-12.8%	17.8µM*
CC1CCCN(C(=O)CCCn2c(=S)[nH]c3ccccc3c2=O)C1 (stereo unspecified)	-6.3%	-6.7%[46.1 µM]	-8.5%	17.8µM*	0.8%	7.94µM*
CN(C)c1ccc(C(CN)c2c[nH]c3ccccc23)cc1 (stereo unspecified)	?	-16.5%	?	15.8µM*	18.0%	nt
COc1ccccc1CNC(=O)C(=O)NCC1OCCN1S(=O)(=O)c1cccs1 (stereo unspecified)	nt	3.2%	-22.1%	nt	7.1%	nt
C/C(N)=C(/C#N)C(=O)CSc1nncn1-c1ccccc1	1.4%	21.5%	1.4%	18.7%	5.9%	nt
CC[C@H]1C2=C3C(CC[C@H]4C(OC)OC[C@](C)([C@@H]34)N(C(=O)OC(C)(C)C)C2)C(CO)C1CO (stereo partly specified)	2.0%	nt	-2.4%	-6.4%	9.8%	-3.1%
COc1ccc(N2CCCn3c2nc2c3c(=O)n(Cc3ccccc3F)c(=O)n2C)cc1	-15.1%	-10.1%[46.1 µM]	-9.8%	8.91µM*	2.4%	-5.6%
COC(=O)c1sc2ccccc2c1N	?	18.1%[46.1 µM]	-3.1%	?	-2.9%	?
COc1ccc(NC(=O)c2sc3nc(Cc4ccccc4)cc(C(F)(F)F)c3c2N)cc1OC	?	-20.8%	?	-2.7%	2.6%	-9.7%
C=CCN1C(=O)/C(=C/c2ccc(N(C)C)cc2)S/C1=N\c1nnc(CC)s1	-17.2%	-0.2%[46.1 µM]	-22.4%	?	12.8%	-10.4%
Cc1ccc(NC(=O)N2CCc3cc(S(=O)(=O)N4CCC(C)CC4)ccc32)cc1F	12.0%	nt	-10.9%	nt	?	nt
O=C(NNC(=S)Nc1cccc(C(F)(F)F)c1)c1ccccc1Cl	?	8.8%	?	8.91µM*	12.7%	-19.9%
CCN1C(=O)c2ccccc2S(=O)c2ccc(C(=O)NCc3ccc(Cl)cc3)cc21 (stereo unspecified)	-13.5%	nt	-17.4%	nt	0.7%	nt

Compound activity (PubChem BioAssay)
